Screening data: PubChem BioAssay, National Center for Advancing Translational Sciences (NCATS)
Only some compounds are listed: those with a hit (about 18% of all), similar ones and a draw of the others.
TDP1 cell CPT: growth inhibition of DT40 Tdp1-/-;hTDP1 cells with camptothecin (screen for TDP1 inhibitors). chicken DT40 Tdp1-/-;hTDP1 cells + 20 nM CPT, ATP luminescence, 48 h. Potency, µM (doses to about 46.2 µM), inactives show at the top dose activity change, negative = growth inhibition, usual class: inhibitors. actives 12% (n = 420,000). AID 686979; further: nearly all actives have a fitted effect of over 55% in size
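Cell growth measured by CellTiter-Glo luminescence after a minimum 48 h, 37 C compound exposure with 20 nM CPT in Tdp1-knockout DT40 cells stably expressing hTDP1, seeded 400/well; qHTS titration format.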
TDP1 cell noCPT: qHTS for Inhibitors of human tyrosyl-DNA phosphodiesterase 1 (TDP1): qHTS in cells in absence of CPT. DT40 Tdp1-/- hTDP1 cells, no CPT, ATP luminescence, 48 h. Potency, µM (titrated, usually from 46.2 µM), for inactives: at the highest dose activity change, negative = growth inhibition, hits mostly inhibitors. actives 15% (n = 420,000); further: nearly all actives have a fitted effect of over 55% in size
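Camptothecin absent (DMSO only). Human TDP1-complemented DT40 knockout cells, 400 cells/well, 37 °C for minimum 48 hr; ATP measured via CellTiter-Glo, 30 min dark incubation, luminescence.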
PLK1 PBD block: PLK1 (human) polo-box domain binding inhibition; P53350; Potency, µM, for the others: max response, negative = inhibition, usual class: inhibitors; actives 2.8% (n = 360,000); Plk1 PBD binding of FITC phosphopeptide, fluorescence polarization; further: series mostly up to about 57 µM; nearly all actives have a fitted effect of over 65% in size
GCN5L2 inh: inhibitors of human GCN5L2 histone acetyltransferase. actives 0.21% (n = 390,000). Q92830. Potency, µM (highest dose often 58.9 µM), inactives show at the highest dose activity change, negative = inhibition, most hits filed as inhibitors. AID 504327. GCN5L2 HAT assay, ThioGlo1 CoA-SH fluorescence
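Preincubate 20nM GCN5L2 with compound 15 min, RT → add 50uM ThioGlo1 + 75uM H3(1-25) + 70uM acetyl-CoA → read fluorescence 0 and 20 min. Primary qHTS; fluorescent artifacts likely.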
TDP1 inh: blocks human tyrosyl-DNA phosphodiesterase 1 | Q9NUW8 | recombinant TDP1, AlphaScreen DNA substrate cleavage | Potency, µM (highest dose often 130 µM), without a hit: at the top dose activity change, negative = inhibition, hits mostly inhibitors | actives 0.28% (n = 350,000) | AID 485290; further: nearly all actives have a fitted effect of over 40% in size
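Signal: AlphaScreen proximity between streptavidin donor and anti-FITC acceptor beads on intact substrate. Reaction: Tdp1 1 nM, substrate 15 nM final, 5 min RT after 15 min compound preincubation.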
VDR inh: blocks the human vitamin D receptor; P11473; VDR-SRC2-3 peptide fluorescence polarization, 2 h; Potency, µM, for the others: max response, negative = inhibition, actives largely listed as inhibitors; actives 0.93% (n = 400,000); AID 504847
Target sequence (P11473 whole entry, looked up): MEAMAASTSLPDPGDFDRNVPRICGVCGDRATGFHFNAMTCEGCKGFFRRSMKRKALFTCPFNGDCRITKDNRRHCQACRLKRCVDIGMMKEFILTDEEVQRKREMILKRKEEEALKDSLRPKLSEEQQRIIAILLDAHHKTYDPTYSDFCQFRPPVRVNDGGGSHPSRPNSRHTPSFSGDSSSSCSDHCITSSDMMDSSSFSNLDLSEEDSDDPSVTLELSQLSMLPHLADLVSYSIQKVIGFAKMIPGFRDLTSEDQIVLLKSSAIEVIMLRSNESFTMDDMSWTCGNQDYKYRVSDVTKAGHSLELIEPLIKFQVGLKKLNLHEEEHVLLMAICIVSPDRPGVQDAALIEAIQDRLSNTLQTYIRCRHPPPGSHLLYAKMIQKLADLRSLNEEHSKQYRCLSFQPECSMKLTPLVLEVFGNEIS
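The screen uses fluorescence polarization to detect compounds that interfere with recruitment of the SRC2-3 coactivator peptide to VDR; plates are read after 2 h at room temperature.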
* = called active by the depositor; u = inconclusive; x = no result given; [ ] = remark or other dose. The call rests on the fitted dose curve; in most records, active means well fitted curve in the direction sought with a large enough effect; inconclusive means small, poorly fitted or top-dose-only effect, or another doubt; inactive means no such curve, though single readings can be large; an effect the other way counts as inactive or inconclusive. On the % scale 0 is the no-effect control and ±100 the full control effect; potency means the concentration at half of the fitted maximal effect.

SMILES	TDP1 cell CPT	TDP1 cell noCPT	PLK1 PBD block	GCN5L2 inh	TDP1 inh	VDR inh
COc1ccc(C)cc1NC(=O)CSc1nnc2ccc(-c3ccncc3)nn12	-10%	u	-9%	-22%	x	-10%
O=C(Nc1cccc(S(=O)(=O)C(F)F)c1)c1ccc(S(=O)(=O)N2CCOCC2)cc1	-15%	18µM*	-8%	-1%	5%	-13%
Oc1ccc(Cc2ccc(Cl)cc2)c(O)c1	u	u	-2%	0%	3%	-3%
CC(=O)c1ccc(NC(=S)N2CCN(S(=O)(=O)c3ccc(F)cc3)CC2)cc1	8%	-12%	-4%	u	1%	13%
COC(=O)c1ccc(C(NC(=O)OCc2ccccc2)/C(C)=C/[C@@H](C)C(=O)N2CCN(C)CC2)cc1 (stereo not given in full)	x	x	x	x	2%	x
O=C1[C@H](Cc2ccccc2)NCCCC[C@H](c2ccco2)N1Cc1ccccc1	13µM*	21µM*	-17%	x	x	-8%
CSCC[C@@H](CO)NC(=O)[C@H]1O[C@@H](n2ccc(N)nc2=O)[C@H](O)[C@@H]1O	0%	18%	3%	x	x	x
COC(=O)[C@@]1(Cc2ccccc2)[C@H]2c3cc(C(=O)N(C)C)n(C[C@H](O)CO)c3C[C@H]2CN1C(=O)c1ccccc1	x	x	x	x	10%	x
CCCCNC(=S)NNC(=O)c1cc(C2CC2)nc2ccccc12	u	3.7µM*	-3%	1%	5%	5%
COc1ccc(S(N)(=O)=O)cc1C(=O)NC1CCCc2ccccc21 (stereo not given)	-30%	-10%	0%	2%	0%	13%
CC(C)C[C@H](N)C(=O)N[C@H](C(=O)N[C@@H](CCCN=C(N)N)C(=O)N[C@H](CS)C(=O)NCC(=O)N[C@@H](CCCCN)C(=O)N[C@@H](Cc1cnc[nH]1)C(=O)N[C@@H](CO)C(=O)N[C@@H](CCCN=C(N)N)C(=O)O)C(C)C	x	x	x	3%	10%	-5%
CCc1c(C)nc2cc(-c3cccc(Br)c3)[nH]n2c1=O	4.6µM*	1.5µM*	-9%	-12%	x	15%
Cc1csc2nc3cc(C(N)=O)ccc3c(=O)n12	-9%	-4%	0%	-22%	2%	10%
CC(NC(=O)c1ccc2c(c1)CCN2S(=O)(=O)c1ccccc1)c1ccccc1 (stereo not given)	u	u	x	-10%	0%	7%
COc1c(Cl)c(=O)oc2ccc(Cl)cc12	-14%	-2%	-4%	x	x	x
CCOc1ccc(-n2c(=O)c3c(C)c(C)sc3n(Cc3ccc(C(C)(C)C)cc3)c2=O)cc1	21µM*	u	x	-7%	3%	20%
COc1ccc(Cl)cc1NC(=O)CN(c1cccc(C)c1C)S(C)(=O)=O	u	u	x	1%	x	-5%
Cc1ccc(C(=O)C[n+]2cccc3ccccc32)cc1	u	18µM*	-8%	-19%	3%	12%
CCN(CC)C1=C(Cl)C(=O)C(Cl)C12OCCO2 (stereo not given)	3%	-7%	-7%	4%	9%	-5%
O=C1c2ccccc2NC(c2cccc(O)c2)N1c1ccccc1 (stereo not given)	u	u	u	-5%	x	-15%
CN(C1CCCCC1)S(=O)(=O)c1ccc(C(=O)N2CCN(c3nc4ccccc4s3)CC2)cc1	23µM*	15µM*	1%	21%	0%	-9%
COc1ccc(-c2noc(Cn3c(=O)c4ccccc4n(CC(=O)Nc4cccc(OC)c4)c3=O)n2)cc1	u	21µM*	x	-5%	6%	5%
COCCCNC(=O)c1ccc(N2CCCC2)c(NS(=O)(=O)c2ccc(C)cc2)c1	-27%	u	-7%	-17%	5%	13%
Cc1ccc(C)c(Cn2c3ccccc3c3cnn(CC(=O)NCc4ccccc4)c(=O)c32)c1	23µM*	21µM*	x	0%	3%	17%
O=C(c1ccc2ncsc2c1)N1CCN(c2nc3ccccc3s2)CC1	u	15µM*	2%	-3%	4%	5%
SMILES	TDP1 cell CPT	TDP1 cell noCPT	PLK1 PBD block	GCN5L2 inh	TDP1 inh	VDR inh
N#CC1c2ccccc2C=CN1C(=O)N(c1ccccc1)c1ccccc1 (stereo not given)	u	u	4%	x	x	71µM*
CCOc1ccc(CCNC(=O)c2ccc(-n3c(C)cc4c3CCC(C)C4)cc2)cc1OCC (stereo not given)	15µM*	15µM*	x	-10%	5%	17%
Cc1ccc2c(c1)c(N=O)c(O)n2Cc1ccc(Cl)cc1	-21%	-16%	-8%	-10%	-2%	6%
O=C(NCc1cccc(F)c1)c1cccc(OC2CCN(C(=O)C3CC3)CC2)c1	u	18µM*	-5%	-20%	2%	-12%
CC[C@H](C)[C@H](NC(=O)[C@H](Cc1ccc(O)cc1)NC(=O)[C@H](CCCNC(=N)N)NC(=O)[C@H](CCCNC(=N)N)NC(=O)[C@H](CC(C)C)NC(=O)[C@H](CCC(N)=O)NC(=O)[C@@H](NC(=O)[C@H](CCC(=O)O)NC(=O)[C@H](Cc1ccc(O)cc1)NC(=O)[C@H](CCC(N)=O)NC(=O)[C@H](C)NC(=O)[C@H](CCCNC(=N)N)NC(=O)[C@H](CCC(N)=O)NC(=O)[C@H](CCC(=O)O)NC(=O)[C@H](Cc1cnc[nH]1)NC(=O)[C@@H](NC(=O)[C@H](C)NC(=O)[C@H](Cc1ccc(O)cc1)NC(=O)[C@H](CC(=O)O)NC(=O)CNC(=O)[C@@H]1CCCN1C(=O)[C@H](Cc1ccc(O)cc1)NC(=O)[C@H](CCSC)NC(=O)[C@@H]1CCCN1C(=O)[C@H](CCC(=O)O)NC(=O)[C@H](CC(C)C)NC(=O)[C@@H]1CCCN1C(=O)[C@H](C)N)[C@@H](C)O)[C@@H](C)O)C(=O)N[C@@H](CC(N)=O)C(=O)N[C@H](C(=O)N[C@@H](CC(C)C)C(=O)N[C@H](C(=O)N[C@@H](CCCNC(=N)N)C(=O)N1CCC[C@H]1C(=O)N[C@@H](CCCNC(=N)N)C(=O)N[C@@H](Cc1ccc(O)cc1)C(N)=O)[C@@H](C)O)[C@@H](C)O	x	x	x	45%	8%	7%
Cc1nn(C)c2nc(NNC(=O)Nc3cc(Cl)nc(Cl)c3)cc(C(C)C)c12	x	x	x	-4%	0%	u
Cc1cccc(C)c1NC(=O)C(C1CC1)n1c(-c2ccc(C(F)(F)F)cc2)nc2ccccc21 (stereo not given)	u	18µM*	0%	x	x	x
COc1ccccc1C(=O)N[C@@H]1c2ccccc2C2(CCN(Cc3nccs3)CC2)[C@H]1OC	-11%[9.04 µM]	-83%	x	x	x	x
COc1cccc(OCCn2cc(C(=O)c3ccco3)c3ccccc32)c1	16µM*	16µM*	1%	-15%	10%	1%
Cc1ccc2nc(SCC(=O)NC3CCCc4ccccc43)[nH]c2c1 (stereo not given)	21µM*	16µM*	-19%	39%	1%	-11%
Clc1ccc(CSc2nc(NCCc3ccccc3)c3ccccc3n2)cc1	9.2µM*	6.5µM*	x	1%	4%	1%
COc1ccc(NS(=O)(=O)c2cc(NC(=O)C3=NN(c4ccccc4)C(=O)CC3)ccc2C)cc1	u	-27%	-1%	x	x	8%
CCOc1ccc(CNC(=O)c2ccc3nc(Cc4ccc(OC)cc4)oc3c2)cc1OC	18µM*	13µM*	x	-8%	9%	0%
N#CCc1cc2ccc3cccc4ccc(c1)c2c34	-5%	u	5%	2%	x	8%
COc1ccc(OCc2ccc(-c3nc(C#N)c(N4CCN(C)CC4)o3)o2)cc1	u	15µM*	x	-16%	10%	0%
COCCNC(=O)CSc1nc(-c2ccccc2)c(-c2ccccc2)o1	12µM*	u	-3%	-26%	5%	20%
COc1ccccc1NS(=O)(=O)c1cc(NC(=O)c2ccncc2)ccc1N1CCCC1	u	21µM*	17µM*	-26%	0%	u
CC1CCN(S(=O)(=O)c2ccc3c(c2)c(=O)c(C(=O)NCc2cccs2)cn3C)CC1	u	u	4%	-3%	0%	-5%
COc1cc(NC(=O)c2c(C)nn(-c3ccc(F)cc3)c2-n2cccc2)cc(OC)c1	x	x	x	3%	3%	5%
C=Cc1ccc(CN2C(=O)N(c3ccc(CC)cc3)S(=O)(=O)c3ccccc32)cc1	u	u	x	-4%	-7%	-4%
